# Laboratory results taken from PubChem BioAssay AID1508600 (Functional Genomics Laboratory (NCATS/FGL), 2020).
# In all, about 53,000 sequences went through this assay and about 3,700 (7%) were called active. The full list was thinned out, with actives kept by preference. Unmarked numbers belong to inactive results.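 Rule for the calls: active = gene knockdowns whose robust z-score for IL-1 alpha signal is at least 2 or at most -2, so actives lie on both sides; inactive = the rest.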
# Test: Components of the Cytosolic LPS Sensing Pathway: Gene Identification via Genome-wide siRNA Screen;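 note: robust z of the log signal after scaling to non-targeting control siRNA wells of the plate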
# Conditions: RAW264.7 macrophages, IL-1a HTRF, actives lie on both sides, screened at 100 nM (by protocol), cells primed 5 h with Pam3CSK4 first
# Method in brief: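 Read-out: IL-1a HTRF on supernatant, divided by plate negative-control median ×100, log-transformed and converted to robust z-score. Cells were RAW264.7 given 100 nM siRNA, Pam3CSK4-primed 5 hours, then LipidA-transfected 24 hour.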
row,Sequence,z-score
1,GGAAAUAGACACCAAGAGCTT against Mau2,-1.64
2,GGUAGAGCUAAGUAAAGAGTT against Pwp1,-0.977
3,GGGAAAGAUUCAUGUUACUTT against Mug2,-0.804
4,CCAAGUUAGUCUGCGUAUUTT against Zfp979,-0.52
5,CGGACAUAGUCCAUCAUUCTT against Aig1,1.47
6,GGGAAACUCUGCAUGAGUATT against Tenm1,-0.137
7,GGGCGAACAGGACAAUUAUTT against Med22,-0.421
8,CCAGCCAGACUGAAAAAGCTT against Stmnd1,-0.652
9,GGUAUGCAUGAACAUAAUGTT against Prl7c1,0.788
10,CCUAAAUUAGUAGGACGGUTT against Cdkn1a,0.675
11,GGUGGAAGCACAGAGUUGCTT against Prdm15,2.14 (active)
12,GGAUCUCGGGAAAAAGUUGTT against Spesp1,0.185
13,GCGGUCAACUGGAAACUAATT against Dnaja3,0.735
14,GGAAUGUCGAAUUGAUUGUTT against Klrb1b,0.524
15,GCAGAUCAUUCCCGUGUUGTT against P2ry14,0.565
16,GGAAGAAGAAAGUGUUAAATT against Ythdf2,-0.337
17,GGUGAUUACUCUUAUGUGATT against Slc7a8,-0.663
18,CCCUAGAAUUAUAUCCUGUTT against Col4a1,-0.494
19,GGAACUUACACAUUUGUUCTT against Tnfsf13b,-1.11
20,CCAUAUUGAAACCUCAUUUTT against Fam126a,-2.33 (active)
21,GGGAGACUUGUCAUGCACATT against Slc45a2,0.728
22,GGUUCUUAGGAGUUAACUCTT against Klf16,2.71 (active)

row,Sequence,z-score
1,GAACCCUCAUGAGGGUUACTT against C1ql1,0.177
2,CGGGAAGUAAACAUUUCCATT against Rassf6,0.527
3,CCUCUACUCAAGUUUACUUTT against Casq2,0.417
4,CGUCAUAAAGAAUAGUUCCTT against Ncoa4,0.965
5,GGUCACUUCCUUAAUUUUATT against Disc1,-1.62
6,CGAAACUUACCAGGAGUCGTT against Ttyh2,-2.31 (active)
7,GGUGGUUAUUUAUUGGUGATT against Sp6,-0.272
8,CCAAAGAUGUUAUUGGACCTT against Olfr1152,-1.1
9,GCGGUUCGCUGUUUGUUUCTT against Zbtb11os1,2.54 (active)
10,GGAGGGUAUUAGUGCACUGTT against Ptpn1,-0.111
11,GGUCCAUAACUUGUGUGCUTT against 3300002I08Rik,-0.462
12,GCACCAGUCGGUAUUCACATT against C1qc,-0.665
13,GGGUGUCUUACACCUUACATT against Sertad2,-1.48
14,GGAGGUUACAAUCCAUGAGTT against Anapc1,-0.951
15,GGUCCAAGAGAAAUGUGUATT against Hacd4,-2.55 (active)
16,CCCUCCAUGGAAAUGACAUTT against Slit3,2.4 (active)
17,GGAAAUCAGAAUUCCAAAATT against Cntn6,1.56
18,GCUGUAAACCGAAUCAAAGTT against Khdc4,0.0586
19,GCUACUCAUUUAGCAGAGATT against Olfr76,-0.887
20,GGACAGGUGAAGAUAAGUATT against Mug2,-0.704
21,CCAUACCAAUGAAUGCCUCTT against Fas,-1.4
22,GGCCCAGGUGGAUAGUUAUTT against Cep120,2.03 (active)

row,Sequence,z-score
1,GCAAUCGACCGCAUCCUAATT against Gm4827,-1.32
2,GGUGGCUAAAAGCUCUUCCTT against Odc1,1.9
3,GCACAAGAGGUAUCCUUGCTT against Gm5111,0.000682
4,GGACUAGCAAGGCAAGUGATT against Dnase2b,1.32
5,GGUUUUAGAAUUCUGGACGTT against Plppr2,0.243
6,GGCUCAGGACUUUGUCUACTT against Lhx4,-1.19
7,GGUGCUGAGGCUGAUUCUCTT against Capn15,3.35 (active)
8,GCUUAUCAUCUCCAGACAGTT against Svop,-0.144
9,GGAAAUUGGUCCAGUUAUUTT against Magee1,1.37
10,GGAGGCAGCAGUUAUUGUGTT against Ly6a,-0.486
11,GGAUAAGAUAAUGUCUGUGTT against Olfr716,-1.73
12,GGGAUCAAAACAUACUGUGTT against Klra4,0.0891
13,CCCAGUUGCUAUGCUUGACTT against Defb37,1.68
14,GGAUUGAAAGCUACUCGUGTT against Maf1,0.533
15,GGAAGAGAGAUUCCUAUAGTT against Sec11a,-2.03 (active)
16,GUGCAGAUAUCUUUAGCAATT against Olfr159,-0.958
17,GGAUCAAGGAGCAAGUGGUTT against B4galnt1,-1.7
18,GCUCAGAGAUUAUGGCAUCTT against Snrnp25,0.687
19,GGUUUUUAACCAAACAUGATT against Actr3,-0.784
20,GGCGAGUUUAUAGAAGAAATT against Phf19,1.35
21,GGAGUUUUUAUUCAAGGAATT against Slc35b3,-1.07
22,GGACCACUAGACCUGAUAATT against Itgb1bp1,0.116

row,Sequence,z-score
1,GCUAAGUACGUUCAUGGCATT against Gba,0.571
2,GGUCGACAUUUUGAAGGAGTT against Fthl17e,-2.63 (active)
3,CCGUGUUCCGAGGAUAUGUTT against Cyp2e1,-0.212
4,GGAUGACUUGAUUAUCUUUTT against Adrm1,0.603
5,GGUCUCCAUCACAUUCAAGTT against BC024139,1.19
6,GGUCAUGGAAGAAGCAAAGTT against Sltm,2.08 (active)
7,GGAUUCACACAGAGGUAAATT against Zfp169,-0.215
8,GCAGGUACUAUUUGUGACGTT against Olfr30,1.07
9,GGUUCUACAUGUGAAACAATT against Zfp143,-2.15 (active)
10,GGGCCAAGAUACCAAGAGUTT against Spout1,-2.71 (active)
11,GCUCAGACAAGAAUUGCUATT against Specc1,-0.612
12,GGCUGCUCAAAAAGAACAUTT against Kif21b,0.645
13,GGAUGUCUGACACAAGUGUTT against Olfr390,3.42 (active)
14,GGUAGUCAUACAGAUAUGUTT against Hey2,0.973
15,CCACCAGAUACAUAUUUGUTT against Gnpnat1,-0.352
16,GGAGCAUAGAAAAGACAAUTT against Grk2,2.69 (active)
17,GGACCUGGUCACCAUCUUGTT against Tram2,-0.3
18,GGAAUAAUAGAGGAAUGAGTT against Bclaf1,-1.61
19,GGGCCACUGCCAAAUACUATT against 2510009E07Rik,3.33 (active)
20,GCUUGGACUGGAGUGAAGCTT against Map6d1,-2.4 (active)
21,GCUAAAAACAACUAGGAAATT against Wdr60,0.391
22,GGUUUACUGUGAAAAAAGATT against Morc2b,0.0774

row,Sequence,z-score
1,GGAGCGAGAAGGUAAAGUCTT against Pibf1,1.05
2,GGAUAUGUGUUCAUCCUGUTT against Lrrc18,0.0347
3,GGUUGAAUAUACUUAGCACTT against Gm5082,0.947
4,GCAGGAAGCCCAGUAAAGUTT against Figla,0.44
5,GGCAGGAAAACUGCCAAUGTT against Gm6034,1.36
6,GGGAAGAUUGAUUUUAUCGTT against Abcb11,2.31 (active)
7,GGAAUAUCACUUCCAUACATT against Ntrk3,0.587
8,GUCCUCUUCUGGUUCUCAGTT against Vmn1r52,0.246
9,CCAGUGCGUCACUCAGUAATT against Ssmem1,-1.11
10,GCCUUAACUAUGUUGUCUATT against Mgst1,0.893
11,GGGAUGUGUACCGUUACAUTT against 1700010I14Rik,0.155
12,GGAAAAGACAUCAGAUGAATT against Mrpl1,0.233
13,CGUCCCUAGUAUAAAAAGATT against Cxxc5,-0.273
14,GGAGAAGAACAGAACAUGATT against Igf2,2.36 (active)
15,GCGAGAAUUCUCUUCCAAUTT against Gsx2,2.33 (active)
16,GGACUUGGGUCAUUGUGAGTT against Grpel1,-0.93
17,GGACAGAGGACAAGCAGAATT against Ghrl,-0.532
18,GGAUAAUCAUUCUUGUCACTT against Ptgfr,-0.736
19,GGCAUGUAGGGUUUUGUUUTT against 9830163H01Rik,-0.605
20,CCCUCAUUUACUCUAGUAATT against Defb12,0.714
